Results published in PubChem BioAssay (NCI).
“And” between values parts separate entries of the source, which are not always exact repeats. Equal values may be shown once. The panel holds about 79,000 compounds, 15% with a hit somewhere; the sample as a whole holds those more often. The source holds several records for some structures; these can differ, active in one and inactive in another. The source made the active and inactive calls. Rule as the data show it: active = growth inhibition above about 70%; inactive = the rest.

Legend:
[1] = NCI Yeast Anticancer Drug Screen. Data for the rad52 strain (AID 147);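 also: 0% = growth of vehicle-treated control cultures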; conditions: S. cerevisiae rad52 mutant growth inhibition, stronger effect = higher value
Summary of the method: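 Genetically altered yeast (DNA damage repair defect) treated with compound; inhibition calculated relative to vehicle.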

[2] = NCI Yeast Anticancer Drug Screen. Data for the wt1 strain (AID 149);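 also: 0% = growth of vehicle-treated wt1 cultures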; conditions: S. cerevisiae wt1 strain (SPY 50644) growth inhibition, stronger effect = higher value
Summary of the method: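 wt1 yeast, compound-treated; % growth inhibition vs vehicle control.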

[3] = NCI Yeast Anticancer Drug Screen. Data for the rad50EPP+ strain (AID 151);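 also: 0% = growth of vehicle-treated control cultures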; conditions: S. cerevisiae rad50 mutant strain, stronger effect = higher value
Summary of the method: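 Strain rad50EPP+; compound exposure; % growth inhibition vs vehicle.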

[4] = NCI Yeast Anticancer Drug Screen. Data for the mgt1 strain (AID 153); conditions: S. cerevisiae mgt1 mutant growth inhibition, stronger effect = higher value
Summary of the method: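 Read-out: yeast growth inhibition vs vehicle control. Strain mgt1, drawn from a panel altered in DNA damage repair or cell cycle control.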

[5] = NCI Yeast Anticancer Drug Screen. Data for the rad50 strain (AID 155);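 also: 0% = growth of vehicle-only cultures of the same strain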; conditions: S. cerevisiae rad50 strain growth inhibition, stronger effect = higher value
Summary of the method: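 Genetically altered yeast (DNA repair pathway); compound treatment; growth inhibition vs vehicle ctrl.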

[6] = NCI Yeast Anticancer Drug Screen. Data for the mec2-1 strain (AID 157); conditions: S. cerevisiae mec2-1 strain, stronger effect = higher value
Summary of the method: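 Cells of the genetically defined mec2-1 yeast strain are incubated with test compound. Inhibition of growth is calculated against vehicle-treated controls.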

[7] = NCI Yeast Anticancer Drug Screen. Data for the sgs1 mgt1 strain (AID 161);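 also: 0% = growth of cultures given vehicle only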; conditions: S. cerevisiae sgs1 mgt1 strain, stronger effect = higher value
Summary of the method: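 Read-out: growth inhibition vs vehicle controls. Cells: mutant yeast strain deficient in DNA damage repair.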

[8] = NCI Yeast Anticancer Drug Screen. Data for the CLN2oe strain (AID 163);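 also: 0% = growth of vehicle-only control cultures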; conditions: S. cerevisiae CLN2oe strain, stronger effect = higher value
Summary of the method: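 Strain altered in cell-cycle control, incubated with compound; growth compared to solvent-treated controls.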

[9] = NCI Yeast Anticancer Drug Screen. Data for the cln2 rad14 strain (AID 165);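 also: 0% = growth equal to vehicle treated cultures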; conditions: S. cerevisiae cln2 rad14 strain, stronger effect = higher value
Summary of the method: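 The screen exposed genetically defined yeast (cln2 rad14) to test compounds and scored growth inhibition relative to vehicle-treated controls.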

[10] = NCI Yeast Anticancer Drug Screen. Data for the bub3 strain (AID 167); conditions: S. cerevisiae bub3 mutant strain, stronger effect = higher value
Summary of the method: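 Yeast carrying a defined mutation is treated with each compound, and growth is compared with that of vehicle-exposed cells to give inhibition.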

[11] = NCI Yeast Anticancer Drug Screen. Data for the wt2 strain (AID 169);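 also: 0% = growth of vehicle-treated yeast cultures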; conditions: S. cerevisiae wt2 strain growth inhibition, stronger effect = higher value
Summary of the method: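 Steps: yeast strain treated with compound; growth recorded; inhibition calculated relative to cultures given vehicle alone.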

[12] = NCI Yeast Anticancer Drug Screen. Data for the sgs1 strain (AID 173);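 also: 0% = growth of vehicle-only control cultures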; conditions: S. cerevisiae sgs1 mutant, stronger effect = higher value
Summary of the method: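 Inhibition of yeast growth served as the measure. The mutant strain was treated with each compound, and growth was normalised to cultures receiving vehicle alone.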

[13] = NCI Yeast Anticancer Drug Screen. Data for the mlh1 rad18 strain (AID 175); conditions: S. cerevisiae mlh1 rad18 strain growth inhibition, stronger effect = higher value
Summary of the method: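 Compound-treated yeast growth, normalised to vehicle controls. Strain bears defined DNA repair mutations.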

[14] = NCI Yeast Anticancer Drug Screen. Data for the rad18 strain (AID 177); conditions: S. cerevisiae rad18 mutant growth inhibition, stronger effect = higher value
Summary of the method: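 Inhibition values reflect reduced yeast growth compared with vehicle-treated controls, using a strain engineered with a DNA damage repair defect.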

[15] = NCI Yeast Anticancer Drug Screen. Data for the rad14 strain (AID 159);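 also: 0% = growth of vehicle-treated control cultures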; conditions: S. cerevisiae rad14 strain growth inhibition, stronger effect = higher value
Summary of the method: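 Test compounds were applied to a repair-deficient yeast strain. Its growth was then compared with that of cultures given vehicle alone, and inhibition was expressed relative to those controls.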

[16] = NCI Yeast Anticancer Drug Screen. Data for the mlh1 strain (AID 171);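 also: 0% = growth of vehicle-treated control cultures of the same strain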; conditions: S. cerevisiae mlh1 strain growth inhibition, stronger effect = higher value
Summary of the method: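 Yeast screen: mutant strain plus compound, growth scored against vehicle control wells.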

[17] = at 5.0 µM (retest, dose inferred, filed as 0.5)
[18] = at 50.0 µM (retest, dose inferred, filed as 5.0)

Measured: growth inhibition

Cc1c(C)c(C)c(CSC(=N)N)c(C)c1C
inactive: [1]; at 1.2 µM -23% | [1]; at 3.7 µM -17% | [1]; at 11.0 µM -12% | [1]; at 33.0 µM 36% | [2]; at 1.2 µM -29% | [2]; at 3.7 µM -32% | [2]; at 11.0 µM -30% | [2]; at 33.0 µM 8% | [3]; at 1.2 µM -55% | [3]; at 3.7 µM -53% | [3]; at 11.0 µM -79% | [3]; at 33.0 µM -59% | [4]; at 1.2 µM -52% | [4]; at 3.7 µM -50% | [4]; at 11.0 µM -50% | [4]; at 33.0 µM 6% | [5]; at 1.2 µM -13% | [5]; at 3.7 µM -10% | [5]; [17] 46% | [5]; at 11.0 µM -9% | [5]; at 33.0 µM 51% | [6]; at 1.2 µM -74% | [6]; at 3.7 µM -78% | [6]; [17] 54% | [6]; at 11.0 µM -69% | [6]; at 33.0 µM 31% | [7]; [17] -4% | [8]; at 1.2 µM -22% | [8]; at 3.7 µM -18% | [8]; at 11.0 µM -14% | [8]; at 33.0 µM 59% | [9]; [17] 8% | [10]; at 1.2 µM -23% | [10]; at 3.7 µM -9% | [10]; [17] 35% | [10]; at 11.0 µM -10% | [10]; at 33.0 µM 55% | [11]; at 1.2 µM -41% | [11]; at 3.7 µM -38% | [11]; at 11.0 µM -32% | [11]; at 33.0 µM 57% | [12]; at 1.2 µM -51% | [12]; at 3.7 µM -34% | [12]; at 11.0 µM -34% | [13]; [17] 44% | [14]; at 1.2 µM -56% | [14]; at 3.7 µM -55% | [14]; at 11.0 µM -58% | [14]; at 33.0 µM 58%
active: [1]; at 100.0 µM 98% | [2]; at 100.0 µM 98% | [3]; at 100.0 µM 96% | [4]; at 100.0 µM 98% | [5]; [18] 81% | [5]; at 50.0 µM 91.8% | [5]; at 100.0 µM 99% | [6]; [18] 86% | [6]; at 50.0 µM 93.5% | [6]; at 100.0 µM 98% | [7]; [18] 100% | [7]; at 50.0 µM 93.3% | [8]; at 100.0 µM 99% | [9]; [18] 100% | [9]; at 50.0 µM 86.1% | [10]; [18] 99% | [10]; at 50.0 µM 83.2% | [10]; at 100.0 µM 98% | [11]; at 100.0 µM 99% | [12]; at 33.0 µM 84% | [12]; at 100.0 µM 98% | [13]; [18] 78% | [13]; at 50.0 µM 92.3% | [14]; at 100.0 µM 98%

O=c1ccc(=O)n(-c2ccccc2)[nH]1
85% (active) and -26.4% (inactive): [6]; at 50.0 µM
79.4% (active) and -20.1% (inactive): [13]; at 50.0 µM
86.2% (active) and -25.4% (inactive): [10]; at 50.0 µM
inactive: [1]; at 1.2 µM -29% | [1]; at 3.7 µM -11% | [1]; at 11.0 µM 17% | [2]; at 1.2 µM -16% | [2]; at 3.7 µM -10% | [2]; at 11.0 µM 29% | [3]; at 1.2 µM -24% | [3]; at 3.7 µM -5% | [3]; at 11.0 µM 38% | [5]; at 1.2 µM -14% | [5]; at 3.7 µM -3% | [5]; [17] 25% | [5]; at 11.0 µM 28% | [6]; at 1.2 µM -23% | [6]; at 3.7 µM -24% | [6]; [17] -17% | [6]; at 11.0 µM 2% | [15]; at 1.2 µM -12% | [15]; at 3.7 µM -9% | [15]; at 11.0 µM 4% | [15]; at 33.0 µM 60% | [7]; [17] 1% | [8]; at 1.2 µM 7% | [8]; at 3.7 µM 20% | [8]; at 11.0 µM 29% | [9]; [17] 18% | [9]; at 50.0 µM 58.5% and -14.5% | [10]; at 1.2 µM -13% | [10]; at 3.7 µM -23% | [10]; [17] 41% | [10]; at 11.0 µM 2% | [11]; at 1.2 µM -15% | [11]; at 3.7 µM -10% | [11]; at 11.0 µM 1% | [11]; at 33.0 µM 66% | [16]; at 1.2 µM -2% | [16]; at 3.7 µM -4% | [16]; at 11.0 µM 30% | [13]; [17] 38% | [14]; at 1.2 µM -20% | [14]; at 3.7 µM 3% | [14]; at 11.0 µM 47%
85.3% (active) and -33% (inactive): [5]; at 50.0 µM
active: [1]; at 33.0 µM 79% | [1]; at 100.0 µM 97% | [2]; at 33.0 µM 71% | [2]; at 100.0 µM 95% | [3]; at 33.0 µM 75% | [3]; at 100.0 µM 87% | [5]; at 33.0 µM 82% | [5]; [18] 90% | [5]; at 100.0 µM 95% | [6]; at 33.0 µM 78% | [6]; [18] 95% | [6]; at 100.0 µM 98% | [15]; at 100.0 µM 96% | [7]; [18] 84% | [8]; at 33.0 µM 71% | [8]; at 100.0 µM 97% | [9]; [18] 79% | [10]; at 33.0 µM 83% | [10]; [18] 97% | [10]; at 100.0 µM 98% | [11]; at 100.0 µM 93% | [16]; at 33.0 µM 87% | [16]; at 100.0 µM 99% | [13]; [18] 95% | [14]; at 33.0 µM 84% | [14]; at 100.0 µM 94%
91.3% (active) and -13.6% (inactive): [7]; at 50.0 µM
